The structures appear in SMILES notation. Values joined by “and” are separate entries in the source; they are usually repeats but may differ in a detail not shown here. Identical values can stand only once. More than one record can exist for a structure, and the calls need not agree. Active and inactive are the calls of the source. How the source made its calls: active means hit-call score of the fitted dose curve at least 0.9, where 1 is the maximum; inactive means score below 0.9.

Among the data in PubChem BioAssay (EPA / NIEHS) are outcome and AC50 values, retold here.

Read-out in assay [1]: C-C motif chemokine 2 (Homo sapiens) (UniProt P13500)
As to the kind of experiment: BSK_KF3CT_MCP1: BioMAP Diversity Plus: KF3CT Assay for Monocyte Chemoattractant Protein 1 (MCP1/CCL2) Biomarker Activity (AID 2283073). The conditions noted are these: primary human keratinocytes with fibroblasts; actives raise or lower the signal. The method in brief: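 Biomarker MCP-1 is measured by ELISA in primary human keratinocytes co-cultured with foreskin fibroblasts, 24 h after chemical treatment; DMSO serves as the negative control and activity baseline.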

Read-out in assay [2]: Matrix Metallopeptidase 9 (MMP9), MMP9 (gene 4318)
As to the kind of experiment: BSK_KF3CT_MMP9: BioMAP Diversity Plus: KF3CT Assay for Matrix Metallopeptidase 9 (MMP9) Biomarker Activity (AID 2283074).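 Further: MMP9 protein level quantified by ELISA in the co-culture.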 The following applies: primary human keratinocytes with fibroblasts; actives raise or lower the signal. The method, boiled down:
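Human keratinocyte and foreskin fibroblast co-culture exposed to chemicals for 24 h; MMP9 biomarker measured by ELISA, bidirectional fitting relative to DMSO; cytotoxicity tracked by SRB total protein staining in parallel cultures.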

Read-out in assay [3]: urokinase plasminogen activator (uPA), PLAU (gene 5328)
As to the kind of experiment: BSK_KF3CT_uPA: BioMAP Diversity Plus: KF3CT Assay for urokinase plasminogen activator (uPA) Biomarker Activity (AID 2283075). The following applies: primary human keratinocytes with fibroblasts; actives raise or lower the signal. The method, boiled down: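 Primary human keratinocyte/foreskin fibroblast co-culture exposed to chemical; uPA measured by ELISA at 24 h. Bidirectional fit versus DMSO, with parallel SRB total-protein staining for cytotoxicity.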

Read-out in assay [4]: CD40, CD40 (gene 958)
The assay is described as follows: BSK_LPS_CD40: BioMAP Diversity Plus: LPS Assay for CD40 Biomarker Activity (AID 2283076). The conditions noted are these: primary human HUVEC with PBMC; actives raise or lower the signal. The method in brief:
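Using a multiplexed primary human co-culture (umbilical vein endothelium plus PBMC), CD40 was read by ELISA 24 h after dosing, with cytotoxicity tracked by sulforhodamine B staining of parallel cultures and activity fitted bidirectionally versus DMSO.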

Read-out in assay [5]: E-selectin (Homo sapiens) (UniProt P16581)
As to the kind of experiment: BSK_LPS_Eselectin: BioMAP Diversity Plus: LPS Assay for Eselectin Biomarker Activity (AID 2283077). The conditions noted are these: primary human HUVEC with PBMC; actives raise or lower the signal. The method, boiled down:
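Dose chemical onto LPS-driven HUVEC/PBMC co-culture; after 24 h, run ELISA for E-selectin; fit up- and down-going responses relative to DMSO control.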

Read-out in assay [6]: Interleukin-8 (IL8), CXCL8 (gene 3576)
The assay is described as follows: BSK_LPS_IL8: BioMAP Diversity Plus: LPS Assay for Interleukin-8 (IL8) Biomarker Activity (AID 2283078). The following applies: primary human HUVEC with PBMC; actives raise or lower the signal. The method in brief: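 In this LPS system, chemical-treated human umbilical vein endothelium/PBMC co-cultures were harvested at 24 h for IL-8 ELISA.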

Assay [7] is described as follows: BSK_LPS_SRB: Viability Assessment in the BioMAP Diversity Plus: LPS Assay (AID 2283079).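 Further: total protein by sulforhodamine B absorbance as a cytotoxicity measure; measured one day after compound addition; fitted in both directions against DMSO so loss or gain of signal counts.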 The following applies: primary human HUVEC with PBMC. The method, boiled down:
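Cytotoxicity endpoint in human endothelial–PBMC co-culture: 24 h exposure, then SRB (0.1%) staining, 560 nm read.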

Read-out in assay [8]: Interleukin-1 alpha (IL1a), IL1A (gene 3552)
The assay is described as follows: BSK_LPS_IL1a: BioMAP Diversity Plus: LPS Assay for Interleukin-1 alpha (IL1a) Biomarker Activity (AID 2283080). The conditions noted are these: primary human HUVEC with PBMC; actives raise or lower the signal. The method, boiled down:
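Primary human HUVEC and PBMC co-culture stimulated with LPS is dosed and harvested at 24 h. Both increases and decreases in ELISA-measured IL-1a are scored relative to DMSO.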

Read-out in assay [9]: Monocyte Chemoattractant Protein-1 (MCP1), CCL2 (gene 6347)
As to the kind of experiment: BSK_LPS_MCP1: BioMAP Diversity Plus: LPS Assay for Monocyte Chemoattractant Protein-1 (MCP1) Biomarker Activity (AID 2283081).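 Further: secreted MCP-1 protein quantified by ELISA in culture supernatant.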 The conditions noted are these: primary human HUVEC with PBMC; actives raise or lower the signal. The method, boiled down:
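Values derive from bidirectional fitting against DMSO of ELISA-measured MCP-1 in a human primary endothelial and mononuclear cell co-culture, 24 h after chemical addition under LPS activation.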

Assay [10] is described as follows: BSK_LPS_PGE2: BioMAP Diversity Plus: LPS Assay for Prostaglandin E2 (PGE2) Biomarker Activity (AID 2283082). The following applies: primary human HUVEC with PBMC; actives raise or lower the signal. The method, boiled down:
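LPS-activated HUVEC/PBMC co-culture; cmpd dosed, 24 h; PGE2 by ELISA; bidirectional fit vs DMSO; SRB (0.1%, TCA-fixed, 560 nm) in parallel plates for overt cytotox.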

Read-out in assay [11]: Macrophage colony-stimulating factor (MCSF), CSF1 (gene 1435)
The assay is described as follows: BSK_LPS_MCSF: BioMAP Diversity Plus: LPS Assay for Macrophage colony-stimulating factor (MCSF) Biomarker Activity (AID 2283083). The conditions noted are these: primary human HUVEC with PBMC; actives raise or lower the signal. The method in brief: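 Bidirectional fit versus DMSO of ELISA-measured M-CSF in co-cultured human umbilical vein endothelial cells and PBMC, sampled 24 h after dosing.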

Read-out in assay [12]: Tumor necrosis factor (Homo sapiens) (UniProt P01375)
As to the kind of experiment: BSK_LPS_TNFa: BioMAP Diversity Plus: LPS Assay for Tumour Necrosis Factor alpha (TNFa) Biomarker Activity (AID 2283085). The conditions noted are these: primary human HUVEC with PBMC; actives raise or lower the signal. The method, boiled down: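 Read-out is ELISA of TNFa in primary human endothelial cell–PBMC co-cultures at 24 h after compound. Activity in either direction was fitted against DMSO.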

Read-out in assay [13]: Vascular cell adhesion molecule 1 (VCAM1), VCAM1 (gene 7412)
As to the kind of experiment: BSK_LPS_VCAM1: BioMAP Diversity Plus: LPS Assay for Vascular cell adhesion molecule 1 (VCAM1) Biomarker Activity (AID 2283086). The conditions noted are these: primary human HUVEC with PBMC; actives raise or lower the signal. The method, boiled down:
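HUVEC + PBMC co-culture, LPS system; compound 24 h; VCAM-1 by ELISA; bidirectional fit vs DMSO control; parallel SRB (0.1%, TCA-fixed, 560 nm) for cytotoxicity.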

Read-out in the next assay: CD38, CD38 (gene 952)
The assay is described as follows: BSK_SAg_CD38: BioMAP Diversity Plus: SAg Assay for CD38 Biomarker Activity (AID 2283087). The conditions noted are these: primary human HUVEC with PBMC; actives raise or lower the signal. The method in brief:
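Human HUVEC plus PBMC co-culture stimulated with superantigen; CD38 measured by ELISA 24 h after chemical dosing. Fluorescence read-out, bidirectional fit against DMSO; cytotoxicity tracked in parallel by SRB and Alamar Blue.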

Read-out in assay [14]: CD40, CD40 (gene 958)
The assay is described as follows: BSK_SAg_CD40: BioMAP Diversity Plus: SAg Assay for CD40 Biomarker Activity (AID 2283088). The following applies: primary human HUVEC with PBMC; actives raise or lower the signal. The method, boiled down: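 Endpoint derived by fitting increases or decreases versus DMSO controls. CD40 is detected by fluorescence ELISA in a human vascular co-culture of endothelium and PBMC at 24 h.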

Read-out in the next assay: CD69, CD69 (gene 969)
As to the kind of experiment: BSK_SAg_CD69: BioMAP Diversity Plus: SAg Assay for CD69 Biomarker Activity (AID 2283089).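 Further: cell surface CD69 protein quantified by ELISA with fluorescence detection.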 The conditions noted are these: primary human HUVEC with PBMC; actives raise or lower the signal. The method, boiled down:
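Values derive from bidirectional fitting relative to DMSO vehicle. Cells: umbilical vein endothelium plus peripheral blood mononuclear cells, treated 24 h before fluorescent ELISA for CD69.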

Read-out in assay [15]: Monocyte Chemoattractant Protein-1 (MCP1), CCL2 (gene 6347)
As to the kind of experiment: BSK_SAg_MCP1: BioMAP Diversity Plus: SAg Assay for Monocyte Chemoattractant Protein-1 (MCP1) Biomarker Activity (AID 2283090). The conditions noted are these: primary human HUVEC with PBMC; actives raise or lower the signal. The method, boiled down:
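MCP-1 levels in the endothelial–PBMC SAg co-culture were quantified by ELISA at 24 h post-dosing; both increases and decreases versus DMSO scored. Cytotoxicity monitored by SRB total protein in parallel cultures.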

Read-out in assay [16]: E-selectin (Homo sapiens) (UniProt P16581)
As to the kind of experiment: BSK_SAg_Eselectin: BioMAP Diversity Plus: SAg Assay for Eselectin Biomarker Activity (AID 2283091). The conditions noted are these: primary human HUVEC with PBMC; actives raise or lower the signal. The method in brief:
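Endpoint values derive from bidirectional fitting relative to DMSO, using ELISA-measured E-selectin in a human vascular co-culture (umbilical vein endothelium plus PBMC) sampled 24 h after dosing.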

Read-out in assay [17]: Monokine induced gamma interferon (MIG), CXCL9 (gene 4283)
The assay is described as follows: BSK_SAg_MIG: BioMAP Diversity Plus: SAg Assay for Monokine induced gamma interferon (MIG) Biomarker Activity (AID 2283092). The following applies: primary human HUVEC with PBMC; actives raise or lower the signal. The method in brief: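 Values reflect bidirectional fitting of ELISA-measured MIG against DMSO vehicle, taken 24 h after dosing of a co-culture of human umbilical vein endothelial cells and peripheral blood mononuclear cells.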

Read-out in assay [18]: Tissue Factor, F3 (gene 2152)
As to the kind of experiment: BSK_LPS_TissueFactor: BioMAP Diversity Plus: LPS Assay for Tissue Factor Biomarker Activity (AID 2283084). The conditions noted are these: primary human HUVEC with PBMC; actives raise or lower the signal. The method, boiled down:
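Read-out: CD142 ELISA, 24 h. System: LPS-driven human endothelial/PBMC co-culture. Analysis: up- or down-signal fitted against DMSO.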

Tumor necrosis factor (Homo sapiens), sequence (P01375 whole entry, looked up): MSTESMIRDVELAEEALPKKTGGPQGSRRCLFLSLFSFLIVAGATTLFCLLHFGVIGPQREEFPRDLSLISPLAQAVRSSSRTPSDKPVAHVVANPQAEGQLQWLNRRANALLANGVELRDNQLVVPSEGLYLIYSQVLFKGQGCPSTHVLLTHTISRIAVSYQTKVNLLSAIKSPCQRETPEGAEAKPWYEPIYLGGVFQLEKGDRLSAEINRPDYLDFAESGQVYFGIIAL
E-selectin (Homo sapiens), sequence (P16581 whole entry, looked up): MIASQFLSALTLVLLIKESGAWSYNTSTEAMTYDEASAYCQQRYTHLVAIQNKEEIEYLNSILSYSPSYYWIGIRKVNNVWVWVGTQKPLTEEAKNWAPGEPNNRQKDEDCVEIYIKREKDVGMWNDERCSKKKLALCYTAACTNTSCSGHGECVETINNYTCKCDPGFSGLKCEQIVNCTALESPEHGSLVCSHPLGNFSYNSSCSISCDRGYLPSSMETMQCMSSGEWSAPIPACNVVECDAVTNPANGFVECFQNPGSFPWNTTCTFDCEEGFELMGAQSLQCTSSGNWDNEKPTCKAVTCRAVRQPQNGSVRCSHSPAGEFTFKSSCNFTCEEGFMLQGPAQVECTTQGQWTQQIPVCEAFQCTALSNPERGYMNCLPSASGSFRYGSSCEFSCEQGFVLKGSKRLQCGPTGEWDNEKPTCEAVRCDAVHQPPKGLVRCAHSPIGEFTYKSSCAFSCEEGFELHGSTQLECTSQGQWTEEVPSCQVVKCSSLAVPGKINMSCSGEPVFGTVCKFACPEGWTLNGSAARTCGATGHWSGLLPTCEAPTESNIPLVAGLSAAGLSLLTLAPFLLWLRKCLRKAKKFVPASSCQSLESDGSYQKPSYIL

`O=C(CC(=O)C(F)(F)C(F)(F)C(F)(F)F)c1cccs1`: the outcome was “inactive” in [1]; “inactive” in assay [3]; “inactive” with CD40, CD40 (gene 958) [4]; “inactive” in assay [5]; “inactive” in [6]; “inactive” in assay [8]. The outcome in assay [10], in assay [11] and in assay [12] was inactive. Further, the AC50 in [2] is 2.38 µM (active) and 4.67 µM (active); with CD40, CD40 (gene 958) [4] it was 22.9 µM (active); in assay [7], 26.4 µM (active) and 37.3 µM (active); in assay [9] it was 30 µM (active) and 40.4 µM (active); in assay [11], 30 µM (active); in assay [12], 15.2 µM (active). Besides, the AC50 is 45.7 µM (active) and 46.4 µM (active) in assay [13]; 23.1 µM (active) and 28.6 µM (active) with CD38, CD38 (gene 952); 17 µM (active) and 16.2 µM (active) in the assay with CD40, CD40 (gene 958) [14]; 17.6 µM (active) and 30 µM (active) with CD69, CD69 (gene 969); 37.4 µM (active) and 41.6 µM (active) in [15]; 30 µM (active) and 43.1 µM (active) in [16]. The AC50 in assay [17] is 48.3 µM (active) and 53.4 µM (active).

As to `C=COC(=O)C(C)(C)CCCCCC`, the AC50 is 25.9 µM (active) in assay [1]; 33 µM (active) in assay [2]; 28 µM (active) in assay [3]; 31.7 µM (active) with CD40, CD40 (gene 958) [4]; 30.6 µM (active) in [5]; 33.1 µM (active) in assay [6]. Moreover, the AC50 in assay [7] is 34.6 µM (active); in assay [8], 33.6 µM (active); in assay [9] it was 31 µM (active); in assay [11] it was 32.4 µM (active); in [18] it was 32.5 µM (active); in assay [12], 0.371 µM (active). Besides, the half-maximal activity concentration (AC50) was 31.1 µM (active) in [13]; 4.12 µM (active) in the assay with CD40, CD40 (gene 958) [14]; 20 µM (active) with CD69, CD69 (gene 969); 31.1 µM (active) in assay [15]; 32.2 µM (active) in assay [16]. The outcome is “inactive” in [10] and “inactive” in the assay with CD38, CD38 (gene 952).
